# Rows were chosen to be rich in hits. Some 13% of all compounds tested hit in one or more screens of this group.
# Pf growth 48h = P. falciparum growth inhibition at 48 hours (one generation); P. falciparum luciferase growth in erythrocytes, 48 h; Potency, µM (highest dose often 28.7 µM), without a hit: top-dose activity change, negative = inhibition, hits mostly inhibitors; actives 5.9% (n = 310,000); AID 504832; note: potency is the fitted concentration of half-maximal effect
#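 Here the parasites carry a stable luciferase gene and grow inside erythrocytes in Albumax-based RPMI medium with compound for one erythrocytic cycle. Activity is scored as loss of luminescent signal.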
# Pf growth 96h = P. falciparum growth inhibition at 96 hours | P. falciparum luciferase reporter growth, 96 h | AID 504834 | actives 6.9% (n = 320,000) | Potency, µM (titrated, usually from 28.7 µM), without a hit: top-dose activity change, negative = inhibition, hits mostly inhibitors; note: potency is the fitted concentration of half-maximal effect
#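 Compounds incubated with erythrocytes infected by luciferase-expressing P. falciparum (2% hematocrit, 0.05% parasitemia final) for 96 hours, 37 C in 5% CO2. Growth inhibition scored as decreased luciferase luminescence.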
# HCV inhibitor = inhibitors of hepatitis C virus infection; Huh7.5.1 HCVcc-Cre infection, luciferase reporter, 44 h; Potency, µM (doses to about 41.8 µM), for inactives: at the top dose activity change, negative = inhibition, usual class: inhibitors; actives 3.4% (n = 340,000); note: potency is the fitted concentration of half-maximal effect
#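 Whole-lifecycle infectious HCVcc-Cre system; cells 1,000/well, compound then virus (~0.5 moi) added 4 h after plating, 44 h culture. Luciferase read 15 sec following 15 min substrate incubation, room temp.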
# HCMV antiviral = inhibitors of human cytomegalovirus. HFF cells, HCMV-luciferase reporter, 72 h; stronger effect = lower value. activity change, negative = inhibition, % at 57.5 µM. actives 4.5% (n = 410,000). AID 1259415; in the data active = activity change below about -60%; inconclusive = no clear call, values can overlap the other calls; inactive = above about -39%
#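 Steps: HFFs plated, 16 h 37C; compounds added; HCMV-luciferase added to MOI 1 PFU/cell; 72 h 37C; OneGlo reagent, 5 min room temperature; luminescence read, normalized to controls.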
# * marks the source's active call; other numbers are inactive results; ? = inconclusive; · = no result shown; [ ] = another dose, or the depositor's remark. Unless noted, calls come from the whole dose curve; as a rule, active = well fitted inhibition curve with a large enough effect; inconclusive = small, poorly fitted or top-dose-only effect, or another doubt; inactive = no such curve, though single readings can be large or run the other way. % is set by controls: 0 for no effect and ±100 for the full control effect.
SMILES,Pf growth 48h,Pf growth 96h,HCV inhibitor,HCMV antiviral
Fc1cccc(NC(=S)NNc2ccccc2)c1,?,67.6%,-5.9%,?
COc1cc(/C=C/C(=O)c2ccc(Cl)s2)cc(OC)c1O,·,?,12.6µM*,·
O=C(CCOc1ccccc1)Nc1ccnn1C1CCN(Cc2ccccc2)CC1,-11.4%,?,-4.7%,?
COc1ccccc1CNC(=O)c1cc2sccc2n1Cc1ccc(Cl)cc1,·,·,·,-15.8
COC(=O)c1ccccc1NC(=O)c1nc(S(=O)(=O)Cc2cccc(C)c2)ncc1Cl,·,·,·,-60.1*
CCOc1ccc2[nH]c3c(N4CCN(C(=O)c5ccco5)CC4)ncnc3c2c1,?,11.7µM*,-25.0%,-31.2
CN(C)c1ccc(N2C(=NC(=O)CCc3ccccc3)SC3CS(=O)(=O)CC32)cc1 (configuration not stated),?,11.7µM*,9.2%,0.0
COc1ccc(S(=O)(=O)c2c(C(=O)c3ccc(C)c(C)c3)cnc3ccc(F)cc23)cc1,·,·,·,-39.5
COc1cccc(C(=O)Nc2ccccc2-c2nnc(-c3cccc(OC)c3)o2)c1,·,·,·,20.6
O=C(NCCc1ccccc1)c1cccc(NC(=O)C2CC2)c1,·,·,0.562µM*,103.2
CN(CCc1ccccn1)C1CCCN(S(=O)(=O)c2ccccc2)C1 (configuration not stated),2.5%,78.4%,-3.2%,-9.2
COc1ccc(NC(=O)C(c2ccc(OC)cc2)N(C)C(=O)CC2NC(=O)NC2=O)cc1 (configuration not stated),15.8%,11.7µM*,-3.7%,23.2
Cc1cc(C)cc(OCC(=O)Nc2ccc(-c3nc4ccccc4s3)cc2)c1,·,·,·,94.7
CC1(C(=O)NCc2ccc(Cl)c(Cl)c2)Oc2cccnc2NC1=O (configuration not stated),?,5.22µM*,-24.5%,?
O=C(Nc1ccccn1)c1ccc(C(=O)Nc2ccccn2)cc1,12.2%,-6.3%,-1.1%,·
COc1ccc2[nH]c3c(c2c1)CCN1C(=O)C(CC(=O)NC/C=C(\C)CCC=C(C)C)C[C@H](C(=O)N2CCOCC2)[C@@]31CCC1CCCC1 (some centres not stated),·,·,2.51µM*,7.8
CCC(=O)N1CCc2cc(Br)cc(S(=O)(=O)CCC(=O)NCc3ccc(C)cc3)c21,·,·,·,3.1
Cc1ccc(C(=O)NC2CC2)cc1S(=O)(=O)N1CCOCC1,?,-78.3%,9.7%,47.0
CN(C(=S)NC(=O)c1ccc(Cl)cc1)C1CCCCC1,?,10.4µM*,0.0%,-5.0
Cc1sc(NC(=O)c2ccco2)c(C(c2cccnc2)N2CCC(C)CC2)c1C (configuration not stated),1.85µM*,·,8.91µM*,-92.8*
COc1ccccc1C(C)Nc1nc(-c2cccnc2)nc2ccccc12 (configuration not stated),13.1µM*,?,?,-7.6
Cc1ccc(CC(NC(=O)c2ccccc2)C(=O)N2CCCC2C(=O)O)cc1 (configuration not stated),-7.9%,0.9%,16.9%,-107.1*
O=c1ccn([C@@H]2O[C@H](CNCc3cccn3-c3ccncc3)[C@@H](O)[C@H]2O)c(=O)[nH]1,·,·,·,1.3
CCc1cccc(CC)c1NC(=O)CSc1nc2ccc(N3C(=O)C4C(C3=O)[C@H]3C=C[C@@H]4C3)cc2s1 (some centres not stated),-11.8%,-17.2%,?,-71.5*
O=C(Nc1ccccc1)Nc1ccc(Cl)c([N+](=O)[O-])c1,?,-94.3%,12.6µM*,?
SMILES,Pf growth 48h,Pf growth 96h,HCV inhibitor,HCMV antiviral
Cc1cccc(-c2nnc(SCC#N)n2-c2ccccc2)c1,4.7%,-14.8%,-5.2%,-8.6
COc1ccc(CC(=O)N2CCN(C)CC2)cc1,42.9%,99.5%,·,1.1
CCCCOc1ccc(S(=O)(=O)NCc2csc(C)n2)cc1,-7.6%,10.4µM*,?,-66.6*
Cc1cc(C=O)c(C)n1-c1sc2c(c1C(=O)O)CCCC2,-7.8%,?,4.4%,-4.4
Cc1ccc(-c2cn3nc(N4CCCC(C(=O)NCc5ccc(F)cc5)C4)sc3n2)cc1 (configuration not stated),·,·,·,0.0
Cc1ccc(-c2c[nH]c(=S)n2-c2ccccc2)cc1,?,112.6%,7.1%,-36.0
Cc1nc(Oc2ccccc2C)c2oc3ccccc3c2n1,·,·,·,-32.6
COc1ccc(S(=O)(=O)NCc2ccncc2)cc1NC(=O)c1ccc(Cl)cc1,-17.2%,?,?,-63.0*

# From PubChem BioAssay
